Screens (PubChem)
TCR activator: activates T cell receptor signaling | primary human leukocytes, anti-CD3, IL-2 HTRF, 48 h | 330,000 tested, under 10 active | Potency, µM (top dose mostly 9.22 µM), for the others: at the highest dose activation of IL-2 secretion, most hits filed as activators | AID 504894; further: % of control where 0% means no effect
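Readout: HTRF IL-2, Eu-cryptate/d2 antibody pair, 320nm excitation, 665nm emission. Stimulus: a-CD3 beads, no co-stimulation. Cells: primary human leukocytes. Exposure: 48 hr with compound.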
ClpP mod: qHTS Assay for Activators of ClpP | purified B. subtilis ClpP, FRET peptide cleavage, 20 min | Potency, µM (titrated, usually from 57.5 µM), for the others: at the top dose activity change, negative = active | ATP-dependent Clp protease proteolytic subunit (Bacillus subtilis (strain 168)), P80244 | 340,000 tested, 1.9% active; active means well fitted falling curve with a large enough effect; further: potency means the concentration at half of the fitted maximal effect; the source files actives as falling curves though it sought activators and does not explain the sign; nearly all actives have a fitted effect of over 65% in size
Target sequence (P80244 whole entry, looked up): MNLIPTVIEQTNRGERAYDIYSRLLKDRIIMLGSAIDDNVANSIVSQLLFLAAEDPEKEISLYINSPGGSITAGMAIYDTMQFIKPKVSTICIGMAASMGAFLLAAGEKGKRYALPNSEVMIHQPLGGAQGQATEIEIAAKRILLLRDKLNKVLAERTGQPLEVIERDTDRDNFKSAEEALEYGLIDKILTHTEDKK
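ClpP 10 microg/mL final, pH 8 Tris/KCl buffer with BSA, glycerol, Tween-20; compound pinned in; FRET-FV substrate; RT 20 min; Ex320/Em430; ΔFRET vs ADEP 5.8 microM, DMSO, no enzyme.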
uPA surface inh: cell surface uPA generation inhibition. 330,000 tested, 0.31% active. Potency, µM (doses to about 38.3 µM), for the others: at the highest dose activity change, negative = inhibition, usual class: inhibitors. AID 540303. cell surface uPA generation assay, qHTS; active means well fitted inhibition curve with a large enough effect; tested in mouse RAW 264.7 cells; further: potency means the concentration at half of the fitted maximal effect; on the % scale 0 is the no-effect control and ±100 the full control effect; nearly all actives have a fitted effect of over 55% in size
Sfp inh: inhibitors of Bacillus subtilis Sfp phosphopantetheinyl transferase; Biochemical Sfp PPTase activity, qHTS; Q9F4F7; 310,000 tested, 3.5% active; Potency, µM, for inactives: largest response in the series, negative = inhibition, actives largely listed as inhibitors;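 further: the enzyme is Sfp with the accession as filed and its product quenches rhodamine fluorescence; potency means the concentration at half of the fitted maximal effect; 0% = enzyme reaction without inhibitor and -100% = no enzyme wells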
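After 15 min at room temperature with compound, 15 nM Sfp received 5 uM rhodamine-CoA plus 12.5 uM BHQ-2-ybbR (50 mM Hepes pH 7.6, 10 mM MgCl2). Rate came from the fluorescence difference over 30 min, ex 525/em 598 nm.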
The depositor's hits bear a star; [ ] = another dose, or the depositor's remark. An excerpt weighted towards active compounds, which were near 4.2% of everything screened. Unless noted, the call rests on the fitted dose curve; in most records, active means well fitted curve in the direction sought with a large enough effect; inconclusive means small, poorly fitted or top-dose-only effect, or another doubt; inactive means no such curve, though single readings can be large; an effect the other way counts as inactive or inconclusive.

For Cc1ccnc(SCC(=O)O)n1 the results were TCR activator -0.6%, ClpP mod -0.5% and Sfp inh 4.0%.
Screening CCCCCCN1C[C@H](O)[C@@H](n2cc(C3CC3)nn2)C[C@@H]1c1ccc(OC)cc1 returned ClpP mod -0.8%.
For Cc1sc2nc3ccc(NCc4ccco4)nn3c(=O)c2c1C the results were TCR activator 2.2%, ClpP mod inconclusive, uPA surface inh -6.1% and Sfp inh 31.6µM*.
Screening Cc1ccc(-c2nc(C#N)c(NCc3cccc4c3OCO4)o2)cc1 returned TCR activator 6.3%, ClpP mod 31.6µM*, uPA surface inh 3.2% and Sfp inh -1.8%.
For Cc1ccc2occ(/C=C/C(=O)c3ccccc3O)c(=O)c2c1 the results were TCR activator 6.5%, ClpP mod 15.8µM*, uPA surface inh -5.2% and Sfp inh 9.4%.
COc1cc(/C=N/Nc2nc3ccccc3[nH]2)ccc1O was read as TCR activator 7.2%[46.1 µM], ClpP mod -5.6%, uPA surface inh inconclusive and Sfp inh 11.2µM*.
S=c1[nH]nc(NCCCN2CCOCC2)s1 was read as TCR activator -3.3%, ClpP mod -1.0%, uPA surface inh 9.4% and Sfp inh 35.5µM*.
For CN(C)c1cccc(NC(=O)c2cccc3c(-c4ccc(F)c(F)c4)coc23)c1 the results were ClpP mod 22.4µM*.
For Cc1ccc(S(=O)(=O)c2c(C)cc(C)nc2Oc2cccc(C(F)(F)F)c2)cc1 the results were TCR activator -1.3%, ClpP mod -1.9%, uPA surface inh -1.3% and Sfp inh 18.3%.
Screening COC(=O)[C@@H](O)CC[C@@H](C)Cc1c(OC)c(OC)c(C)c(OC)c1OC returned Sfp inh 17.8%.
For COCCNC(=S)N1CCc2cc(OC)c(OC)cc2C1COc1ccc(C(C)C)cc1 (configuration not stated) the results were TCR activator -0.7%[46.1 µM], ClpP mod -1.6%, uPA surface inh -8.9% and Sfp inh 2.6%.
`CCCOC(=S)NC(=O)c1sc2ccccc2c1Cl` gave TCR activator -6.1%, ClpP mod 4.3% and Sfp inh 28.2µM*.
CNC(=O)N(O)C1N(/N=C/c2cc(Br)ccc2O)C(=S)SC1(C)C (configuration not stated) was read as TCR activator -1.6%, ClpP mod -0.8%, uPA surface inh 5.9% and Sfp inh 79.4µM*.
`Cc1ccc2ncc(C(=O)NCc3ccccc3Cl)c(=O)n2c1` gave ClpP mod 4.1%.
Screening COc1ccc(NC(=O)c2cnn(-c3ccc(C)c(C)c3)c2C2CCNCC2)cc1OC returned ClpP mod 1.0%.
Screening COc1ccccc1N1CCN(S(=O)(=O)c2ccc3c(c2)CCCN3C(C)=O)CC1 returned ClpP mod -3.6%.
For COC(=O)C1=C(C)Nc2[nH]c(=S)[nH]c(=O)c2C1c1ccc(O)cc1 (configuration not stated) the results were TCR activator 2.8%, ClpP mod -1.8%, uPA surface inh -5.9% and Sfp inh 6.31µM*.
Screening COCCCn1c(=N)c(C(=O)NCc2ccco2)cc2c(=O)n3cccc(C)c3nc21 returned ClpP mod 3.7%.
CCCC(C(=O)NC1CCCCC1)N(Cc1ccco1)C(=O)CNS(=O)(=O)c1ccccc1 (configuration not stated) was read as TCR activator 7.4%, ClpP mod 0.2%, uPA surface inh 0.4% and Sfp inh 16.4%.
`CC(=O)Nc1ccc(Nc2ncnc3c2c(-c2ccccc2)cn3-c2ccccc2)cc1` gave ClpP mod -11.7%.
For CCN(CC)CCNC(=O)Cn1c(-c2ccccn2)nc2ccccc21 the results were TCR activator -4.3%, ClpP mod 14.1µM* and Sfp inh -5.3%.
Screening COc1ccc(C(C)(C)NC(=O)C2CCC(=O)N(CCCN3CCCC3=O)C2)cc1 (configuration not stated) returned TCR activator -6.4%, ClpP mod 0.9%, uPA surface inh -3.0% and Sfp inh 33.9%.
`COc1ccc(-c2ccnc3c(C#N)cnn23)cc1` gave TCR activator -3.7%, uPA surface inh 3.6% and Sfp inh 7.4%.
Screening CN1C(=O)/C(=C\C(=O)c2cccs2)c2ccccc21 returned TCR activator -4.3%, uPA surface inh -3.6% and Sfp inh 44.7µM*.
COc1ccc(OC)c(/C=N/NC(=O)CCc2c(C)n[nH]c2C)c1 was read as TCR activator -4.5%, ClpP mod 4.0%, uPA surface inh -1.0% and Sfp inh 11.1%.
